Potency and affinity values are given separately. The source made the active and inactive calls.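 How the source made its calls: active means compounds whose fitted half-maximal effective concentration for blocking dye efflux is below 100 µM; inactive means the rest.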

Benomyl/methotrexate resistance protein (Candida albicans), sequence (P28873 whole entry, looked up): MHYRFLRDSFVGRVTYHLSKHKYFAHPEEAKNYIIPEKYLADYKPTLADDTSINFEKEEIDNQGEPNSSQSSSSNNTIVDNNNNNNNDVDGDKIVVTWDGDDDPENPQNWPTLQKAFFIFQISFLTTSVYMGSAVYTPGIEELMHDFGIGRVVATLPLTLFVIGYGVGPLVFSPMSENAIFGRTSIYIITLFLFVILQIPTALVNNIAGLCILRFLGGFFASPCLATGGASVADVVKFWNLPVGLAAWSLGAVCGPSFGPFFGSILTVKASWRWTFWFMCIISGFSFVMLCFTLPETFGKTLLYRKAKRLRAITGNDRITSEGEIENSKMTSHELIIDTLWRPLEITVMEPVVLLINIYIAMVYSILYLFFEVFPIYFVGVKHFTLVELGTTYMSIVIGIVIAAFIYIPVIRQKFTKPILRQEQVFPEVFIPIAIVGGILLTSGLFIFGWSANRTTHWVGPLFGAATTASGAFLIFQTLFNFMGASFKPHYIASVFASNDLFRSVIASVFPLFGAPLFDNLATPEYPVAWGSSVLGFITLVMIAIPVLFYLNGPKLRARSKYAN

The assay has as its target Benomyl/methotrexate resistance protein (Candida albicans) (UniProt P28873). Kind of assay: CaMdr1 efflux pump inhibitor potency, dose response, singleplex, Cherry Pick2 set (AID 623992). The following applies: S. cerevisiae AD/CaMDR1, Nile Red efflux, flow cytometry; series mostly up to 100 µM. (In general: A flow cytometer gives signals particle by particle.)
`COc1cc(OC)c2ccc(=O)oc2c1C(CCN1CCCC(C)C1)c1ccc(N(C)C)cc1` (stereo unspecified): the call was inactive.

With `CCC(=O)N1CCN(c2ccc(Cl)cc2NC(=O)c2ccc3c(c2)OCCO3)CC1`, the outcome was inactive. In the case of `CC1CN(c2nc3ccccc3nc2C(C#N)C(=O)NCc2ccc3c(c2)OCO3)CC(C)O1` (stereo unspecified) it was “inactive”.

Turning to `OCCN1CCN(CC/C=C2/c3ccccc3Sc3ccc(C(F)(F)F)cc32)CC1`, the outcome was inactive.

As for `O=C(NCCC1=CCCCC1)C1CCC(CNc2nc(=S)[nH]c3ccccc23)CC1` (stereo unspecified), the call was inactive. On to `Cc1cc(C(=O)NC2CC(C)(C)Cc3c2cnn3-c2ccc(F)cc2)no1` (stereo unspecified), for which the molecule was classed as inactive. The entry for `O=C(C[n+]1cc(-c2ccc(F)cc2)n2c1CCC2)N1c2ccccc2Sc2ccccc21` is “inactive”. For the molecule `COc1ccc(-c2c[n+](CC(=O)N3c4ccccc4Sc4ccccc43)c3n2CCC3)cc1`, the result was inactive. The entry for `NC1=NC[C@H](Cc2ccc(O)cc2)N1CCCCC1CCCCC1` is “inactive”; for `Cc1cc(C)c2sc(N(CCCN(C)C)C(=O)c3ccc(Br)s3)nc2c1` it is “inactive”. The entry for `CCCCCCCCCC[N+](C)(C)CC/C=C1/c2ccccc2Sc2ccc(Cl)cc21` is “inactive”. With `CCOc1cccc2sc(NC(=O)c3ccc(Br)s3)nc12`, the molecule was classed as inactive. For the molecule `COc1cccc(N2CCN(C(=O)C3CCCN(c4ncnc5c4nc4n5CCCCC4)C3)CC2)c1` (stereo unspecified), the result was inactive.

`CCO[C@@H]1OC(C(=O)Nc2ccccc2)=C[C@H](c2ccccc2)[C@H]1CCCO`: the call was inactive.

In the case of `O=C(Nc1ccccc1)C1=C[C@@H](c2ccc(C(F)(F)F)cc2)C[C@@H](OCCCCO)O1`, the molecule was called inactive. In the case of `Cc1ccc(C2CC(c3ccccc3)=NN2c2ccc(S(N)(=O)=O)cc2)cc1` (stereo unspecified) it was “inactive”. Turning to `Nc1ccc(C(=O)OCCc2ccccc2)cc1`, the result was inactive. Regarding `CCCCNC(=O)C1CCC(CNc2nc(=S)[nH]c3ccccc23)CC1` (stereo unspecified), the result was inactive.

`COc1ccc(C2CC(c3ccccc3C(F)(F)F)=NN2c2ccc(S(N)(=O)=O)cc2)cc1` (stereo unspecified): the molecule was called inactive. For the molecule `COc1ccc(C(=O)NC2CC(C)(C)Cc3c2cnn3-c2ccccc2)c(OC)c1` (stereo unspecified), the molecule was called inactive. In the case of `COc1ccc(C2CC(c3ccccc3)=NN2c2ccc(S(N)(=O)=O)cc2)cc1` (stereo unspecified) it was “inactive”. In the case of `COc1ccc(C(=O)OCCc2ccc(O)cc2)cc1` it was “inactive”. Take `Cc1ccc(N2CCN(C(=O)C3CCCN(c4ncnc5c4nc4n5CCCCC4)C3)CC2)c(C)c1` (stereo unspecified): the molecule was classed as inactive.

With `COc1ccc2nc(NC(=O)c3cccs3)sc2c1`, the outcome was inactive.

As to `O=C(Nc1ccccc1)C1=C[C@@H](c2ccc(Br)cc2)C[C@@H](OCCCCO)O1`, the outcome was inactive.

Take `COc1cc(OC)c2c(-c3ccccc3)cc(=O)oc2c1C(CCN1CCCC(C)C1)c1ccc(N(C)C)cc1` (stereo unspecified): the result was inactive. The entry for `CC(C)C(=O)N1CCC2(CC1)Oc1ccc(Cl)cc1C(=O)C21CC(c2ccc(Cl)cc2)=NO1` (stereo unspecified) is “inactive”. In the case of `Cc1ccc2c(c1)[C@H]1[C@H](CO2)[C@H](c2ccccc2)[C@]2(C)C(=O)Nc3cc(F)c(F)cc3C(=O)N12` it was “inactive”. In the case of `NS(=O)(=O)c1ccc(N2N=C(c3ccccc3)CC2c2ccc(F)cc2)cc1` (stereo unspecified) it was “inactive”; in that of `COc1ccc([C@H]2CC(=O)C=C(c3ccnc4ccc(Cl)cc34)C2)cc1`, “inactive”. Take `CCc1ccc(C2=NN(c3ccc(S(N)(=O)=O)cc3)C(c3ccc(F)cc3)C2)cc1` (stereo unspecified): the outcome was inactive.

(Values after PubChem BioAssay AID623992 (NMMLSC, 2012).)
